Sfp inh – inhibitors of Bacillus subtilis Sfp phosphopantetheinyl transferase | Q9F4F7 | AID 1490 | Potency, µM, actives largely listed as inhibitors | Biochemical Sfp PPTase activity, qHTS | actives 3.5% (n = 310,000);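 further: the enzyme is Sfp with the accession as filed and its product quenches rhodamine fluorescence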
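Compounds were incubated with enzyme (final 15 nM) for 15 min at room temperature before substrate addition started the reaction. Fluorescence at 525 nm excitation, 598 nm emission was recorded immediately and after 30 minutes.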
PLK1 PBD inh – blocks phosphopeptide binding to human PLK1 polo-box domain; Plk1 PBD binding of FITC phosphopeptide, fluorescence polarization; Potency, µM, most hits filed as inhibitors; actives 2.8% (n = 360,000); AID 720504; further: series mostly up to about 57 µM; nearly all actives have a fitted effect of over 65% in size
Target sequence (P53350 whole entry, looked up, the tested form may be a part): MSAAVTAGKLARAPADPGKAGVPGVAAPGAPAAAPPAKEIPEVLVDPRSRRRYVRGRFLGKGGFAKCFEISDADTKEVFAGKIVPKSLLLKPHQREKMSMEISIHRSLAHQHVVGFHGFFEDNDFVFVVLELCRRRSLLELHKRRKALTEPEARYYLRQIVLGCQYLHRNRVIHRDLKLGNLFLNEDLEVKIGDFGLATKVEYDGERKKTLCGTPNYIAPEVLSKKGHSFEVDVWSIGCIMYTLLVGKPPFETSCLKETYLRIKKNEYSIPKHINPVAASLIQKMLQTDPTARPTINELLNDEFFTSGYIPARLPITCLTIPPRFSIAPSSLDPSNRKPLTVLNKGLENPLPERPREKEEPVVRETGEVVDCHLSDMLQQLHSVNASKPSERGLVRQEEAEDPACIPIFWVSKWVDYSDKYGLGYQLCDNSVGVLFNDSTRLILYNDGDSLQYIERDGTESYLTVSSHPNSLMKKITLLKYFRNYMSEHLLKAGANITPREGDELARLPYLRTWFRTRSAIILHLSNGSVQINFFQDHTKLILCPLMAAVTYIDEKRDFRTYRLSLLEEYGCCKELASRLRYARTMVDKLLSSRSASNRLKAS
VDR inhibitor – vitamin D3 receptor (human) inhibition | actives 0.93% (n = 400,000) | Potency, µM, actives largely listed as inhibitors | VDR-SRC2-3 peptide fluorescence polarization, 2 h
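After 23 nl compound addition and a short centrifugation, plates sat for 2 hours at ambient temperature; polarization of fluorescence then indicated loss of VDR binding to peptide SRC2-3.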
Tau fluor cs – counter-screen for tau fibril formation inhibitors; tau K18 P301L Alexa594 fluorescence, heparin fibrillization; Potency, µM (top dose mostly 57.7 µM); actives 0.93% (n = 280,000); AID 1463; further: nearly all actives have a fitted effect of over 55% in size
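Human tau K18 P301L (15 uM unlabeled, 0.24 uM Alexa 594-labeled) in 100 mM sodium acetate pH 7 with 20 uM heparin, 6 hr at 37 C. ThT 30 uM added, 1 hr ambient; Alexa 594 FP and total fluorescence read at 555/632 nm.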
Tau fibril FP – inhibitors of human tau fibril formation; Potency, µM (doses to about 57.7 µM), hits mostly inhibitors; K18 P301L tau heparin fibrillization, Alexa594 FP, 6 h; actives 0.39% (n = 280,000); P10636; further: nearly all actives have a fitted effect of over 55% in size
Target sequence (P10636 561-689 P618L limits assumed): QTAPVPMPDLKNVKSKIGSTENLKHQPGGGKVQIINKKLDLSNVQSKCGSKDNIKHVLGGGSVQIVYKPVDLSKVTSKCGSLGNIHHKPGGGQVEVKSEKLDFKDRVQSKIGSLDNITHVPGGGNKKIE
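Compound effects on tau fibrillization are measured by Alexa 594 fluorescence polarization (ex 555, em 632 nm). K18 P301L tau is used at 15 uM with 0.24 uM labeled tracer, and 20 uM heparin induces aggregation over 6 hr at 37 C.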
Tau ThT inhib – blocks human tau fibril formation measured by thioflavin T. P10636. recombinant tau K18 P301L, heparin-induced fibrillization, ThT fluorescence. Potency, µM (top dose mostly 57.4 µM), actives largely listed as inhibitors. actives 2.1% (n = 270,000). AID 1460; further: nearly all actives have a fitted effect of over 55% in size
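Fibril formation assay: tau K18 P301L at 15 uM with trace Alexa 594 label, heparin inducer 20 uM, pH 7 sodium acetate buffer, 37 C for 6 hr; endpoint ThT signal.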
A number is an active result; . = inactive; ? = inconclusive; / = no result shown; ! = not active in a repeat; [ ] = dose if it differs, or a comment. Compounds with a hit are over-represented: about 6% of the library has one in this group of screens. The call rests on the fitted dose curve; in most records, active means well fitted curve in the direction sought with a large enough effect; inconclusive means small, poorly fitted or top-dose-only effect, or another doubt; inactive means no such curve, though single readings can be large; an effect the other way counts as inactive or inconclusive.

SMILES | Sfp inh | PLK1 PBD inh | VDR inhibitor | Tau fluor cs | Tau fibril FP | Tau ThT inhib
CCOC(=O)[C@]12Cc3cc(OC)ccc3[C@H]1N(C)C(=O)c1cc(OC)ccc12 | / | 9.5µM | / | / | / | /
Cc1ccc(S(=O)(=O)c2nnn3c2nc(N2CCC(C(N)=O)CC2)c2cc(Cl)ccc23)cc1C | / | / | . | ? | . | ?
CN1/C(=C\C=C2C(=O)NC(=O)NC2=O)C(C)(C)c2ccccc21 | . | . | . | . | . | ?
C=CCc1cc(OC)c2c(c1OC)OCO2 | . | / | . | . | . | .
COCCOC(=O)c1c(N)n(Cc2ccco2)c2nc3ccccc3nc12 | 56.2µM | . | . | ? | ? | ?
CCCCCCCCCCCCC/C=C/[C@@H](O)[C@@H](N)COP(=O)([O-])OCC[N+](C)(C)C | ? | / | . | . | . | .
CC(=O)CC(c1ccccc1)c1c(O)c2cccc(O)c2oc1=O (stereo not drawn) | . | / | . | / | / | /
O=c1oc2ccccc2c(O)c1C(c1ccc([N+](=O)[O-])cc1)c1c(O)c2ccccc2oc1=O | . | ? | ? | . | . | ?
CCCCCN1C(=O)c2cc(OC)ccc2[C@@]2(C(=O)OCC)Cc3cc(OC)ccc3[C@@H]12 | / | 4.7µM | / | / | / | /
CCC(=O)OC1CCC2C3CCC4CC(=O)C=CC4(C)C3CCC12C (stereo not drawn) | / | . | 50µM | / | / | /
CC/C(=N\NC(=S)Nc1ccccc1)c1c(O)[nH]c(=O)[nH]c1=O | 22µM | . | . | . | ? | ?
CCC1CN2CCC1CC2C(Oc1cc2ccccc2c2ccccc12)c1ccnc2ccc(O)cc12 (stereo not drawn) | . | / | / | .[11.6 µM] | .[11.6 µM] | ?
C#CCOc1ccc(OC)cc1C(c1c(C)[nH][nH]c1=O)c1c(C)[nH][nH]c1=O | . | 21µM | ? | / | / | /
Cc1c(Cl)cccc1N1C(=O)NC(=O)/C(=C\c2cc(C)n(-c3cccc(C(=O)O)c3C)c2C)C1=O | . | 26.7µM | . | / | / | /
CSc1ccc(CN2CCN(C(=O)Cc3ccccc3)CC2)cc1 | / | . | . | / | / | /
CC1CC[C@]2(NC1)OC1CC3C4CC=C5CC(O)CC[C@@]5(C)C4CC[C@]3(C)C1C2C (stereo partly drawn) | . | / | . | . | . | .
c1ccc(-c2cc3c(nc2-c2ccccc2)CCNC3)cc1 | . | / | / | .[11.6 µM] | .[11.6 µM] | .[11.5 µM]
[Hg+][c]1ccccc1 | 0.224µM | / | 12.6µM | / | / | /
COc1cc(/C=C2\C(=O)NC(=O)N(c3ccccc3)C2=O)cc(OC)c1O | 22µM | ? | . | . | ? | ?
O=C(CNC(=O)c1ccccc1)NCC(=O)OCC(=O)c1ccc([N+](=O)[O-])cc1 | 28µM | . | ? | . | ? | ?
S=c1[nH]nc(-c2ccn[nH]2)n1-c1ccccc1Cl | 56µM | ? | . | . | . | .
NCCNC[C@@H](N)CCCN=C(N)N[N+](=O)[O-] | . | / | . | / | / | /
Cc1ccc(CNC(=O)CCCn2c(=O)c3sccc3n(CC(=O)Nc3c(C)cccc3C)c2=O)cc1 | / | / | . | . | . | .
Nc1cncc(C(=O)O)c1 | 79µM! | . | . | . | . | .
CCOCCSc1nc2c(c(-c3cccs3)c1C#N)CC/C2=C/c1cccs1 | 35µM | . | . | . | . | .
SMILES | Sfp inh | PLK1 PBD inh | VDR inhibitor | Tau fluor cs | Tau fibril FP | Tau ThT inhib
Cc1cccc(C)c1OCc1n[nH]c(=S)n1N | 50µM | ? | . | . | . | .
Cc1cccc(C2CC(=O)Oc3c2c(=O)oc2ccccc32)c1 (stereo not drawn) | / | / | . | . | ? | ?
c1cncc(C2CCCCN2Cc2ccc3c(c2)OCO3)c1 (stereo not drawn) | . | . | . | . | . | .
COCCNC(=O)c1c(NC(=O)c2ccc(Br)o2)n(Cc2ccccc2)c2nc3ccccc3nc12 | 28µM | . | ? | . | . | ?
COC(=O)[C@H]1C(=O)c2ccccc2O[C@@](C(=O)OC)(c2ccccc2)[C@@H]1c1ccccc1 | . | / | / | .[11.6 µM] | .[11.6 µM] | .[11.5 µM]
CC(C)C(O)(C(=O)OC[C@@H]1CC[N+]2([O-])CCCC12)C(C)O (stereo partly drawn) | . | / | . | . | . | .
CN1CCC(n2nccc2N)CC1 | . | . | . | . | . | .
O=C(CSc1ccccn1)Nc1cccc2ccccc12 | . | 21µM | . | . | . | ?
O[N+]1=CC=CCC1=S.On1ccccc1=S.[Zn] | . | / | 45µM | . | ? | ?
Clc1cccc(/C=N\Nc2nccs2)c1 | . | ? | . | 18µM[quencher] | . | ?
CN(C(=O)Cc1ccc(Cl)c(Cl)c1)C(CN1CCCC1)c1cccc(N=C=S)c1 (stereo not drawn) | 45µM | / | . | ? | ? | ?
CN1C(=O)N(C)C(=O)C2(Cc3c(ccc4ccccc34)N(C)C2)C1=O | . | 8.4µM | . | ? | ? | ?
Cc1ccccc1-c1nn2c(=O)cc(CN3CCN(C(=O)COc4ccccc4Cl)CC3)nc2s1 | / | / | . | . | . | .
CCCNC(=O)c1cnn2c(C)c(Cc3c(C)cc(C)cc3C)c(C)nc12 | / | / | . | . | ? | ?
CCC(=O)Nc1cc(C(=O)O)ccc1S(=O)(=O)c1ccc(C)cc1 | . | ? | . | . | . | ?
CC(C)C(Br)C(=O)NC(N)=O (stereo not drawn) | . | / | . | / | / | /
COc1cc2c(cc1O)C(CCc1ccc(Cl)cc1)N(C)CC2 (stereo not drawn) | . | / | / | . | . | .
CC(C)CN1CCC2(CC1)CCN(C(=O)Oc1ccccc1)CC2 | . | / | . | / | / | /
CCN1C[C@@]2(COC)C3[C@@H](OC)C4[C@@H]1C3([C@@H]1C[C@]3(O)[C@H](OC(=O)c5ccccc5)[C@@H]1[C@]4(OC(C)=O)[C@@H](O)[C@@H]3OC)[C@H](OC)C[C@H]2O | / | / | . | / | / | /
CCOP(=S)(OCC)Oc1ncn(-c2ccccc2)n1 | ? | / | 14.1µM | / | / | /
COC(=O)C(O)(c1ccc(N(C)C(=O)c2cccs2)cc1)C(F)(F)F (stereo not drawn) | . | 23.8µM | 50.1µM | . | . | .
N#CC(C#N)=C(C#N)c1ccc(Nc2ccccc2)cc1 | ? | . | 50.1µM | / | / | /
S=C1Nc2ccccc2Sc2ccccc21 | ? | 27µM | . | . | . | .
CN1C(=O)C(=Cc2ccc(Sc3ccccc3)o2)C(=O)N(C)C1=S | / | 2.7µM | . | / | / | /
O=C1OC(c2ccc(O)c(S(=O)(=O)O)c2)(c2ccc(O)c(S(=O)(=O)O)c2)c2c(Br)c(Br)c(Br)c(Br)c21 | . | / | 35.5µM | . | . | ?
CC1(C)C[C@H]2C=C(C=O)[C@]3(C=O)C[C@]3(C)[C@H]2C1 | ? | . | . | . | ? | 14µM
OCCNCCc1c[nH]c2ccc(OCc3ccccc3)cc12 | . | . | . | / | / | /
CNc1cc(Cl)c2nonc2c1[N+](=O)[O-] | . | 8.4µM | 35µM | ? | . | 11µM
CC(C)(C)n1cccc1/C=C1\C(=O)NC(=O)N(c2ccccc2)C1=O | . | 24µM | . | . | . | ?

Screens from PubChem BioAssay.
